Here are results for 36 compounds from ChEMBL document CHEMBL4513135, “CO-ADD screening of IQOG CSIS (Spain) compounds”.

The test system of experiment [1] is Klebsiella pneumoniae. To be noted: Concentration 32 ug.mL-1, ASSAY_TEST Inhibition of Bacterial Growth, detection method Absorption (OD600), MEDIA CAMHB, plate type 384well, NBS, CORNING #3640, time 18 hr.
The subject of experiment [2] is Candida albicans. Particulars: 32 ug/mL.
Experiment [3] deals with Cryptococcus neoformans. To be noted: Concentration 32 ug.mL-1; ASSAY_TEST Inhibition of Fungal Growth; detection method Resazurin; Absorption (OD600-OD570); plate type 384well; NBS; CORNING #3640.

Several values for one entry are separate records, joined by “and”; a condition that tells them apart may be missing. Equal values may be shown once. Entries with a potency or affinity are not part of this list.

By Inhibition is commonly meant the relative decrease from the control value, in per cent. With `C#CCNc1cccc(F)n1`, the Inhibition is 9.96% in experiment [1], -0.33% in experiment [2] and -45.04% in experiment [3].

With `COc1ccc(-c2c(C#N)c(=O)oc3c2ccc2ccccc23)cc1`, the Inhibition in experiment [1] (32 ug/mL) is 4.75% and -0.52%; in experiment [2], 2.65% and 6.62%.

On to `C#CCN(C)c1nc(N)c(C#N)cc1C#N`, for which the Inhibition in experiment [1] (32 ug/mL) was 17.2% and 7.82%.

Consider `COc1ccc2cc(C=O)c(Cl)nc2c1`, for which the Inhibition turned out to be 1.14% in experiment [1], 6.08% in experiment [2] and 26.83% in experiment [3].

As to `Nc1ccccc1C(=O)N/N=C/c1c[nH]c2ccccc12`, the Inhibition is 18.84% in experiment [1], -0.37% in experiment [2] and 0.1% in experiment [3].

Consider `COc1cccc(C2c3c(ccc4ccccc34)OC(=N)C2(Br)C#N)c1` (stereo not given), for which, in experiment [1] (32 ug/mL), the Inhibition was 14.84% and 5.04%.

Consider `N#CC1=C(N)Oc2c(ccc3ccccc23)C1c1ccccc1` (stereo not given), for which the Inhibition is 10.23% in experiment [1], 1.97% in experiment [2] and -37.74% in experiment [3].

For the compound `N#Cc1cc(C#N)c(NCCCC2CCN(Cc3ccccc3)CC2)nc1N`, the values for the Inhibition in experiment [1], in experiment [2] and in experiment [3] were 10.46%, 0.89% and -57.65%, respectively.

For the compound `CN(C)c1nc(N)c(C#N)cc1C#N.Cl`, the Inhibition in experiment [1] (32 ug/mL) is -3.22% and 8.57%; in experiment [2], 3.18% and 2.67%.

In the case of `CC(=O)NC(=Cc1ccccc1)C(=O)O`, the values for the Inhibition in experiment [1], in experiment [2] and in experiment [3] were 19.96%, 2.49% and -0.91%, respectively.

Consider `C#CCNc1ncccn1`, for which the results for the Inhibition in experiment [1], in experiment [2] and in experiment [3] were 20.12%, 2.79% and -63.47%, respectively.

As for `CNC(=O)c1cc2cc(OC)ccc2[nH]1`, the Inhibition was 17.99% in experiment [1], -0.84% in experiment [2] and -6.03% in experiment [3].

Consider `O=C1OC(c2ccccc2)=NC12CC2c1ccc([N+](=O)[O-])cc1` (stereo not given), for which the Inhibition in experiment [1] is 15.67%; in experiment [2], 1.56%; in experiment [3] it was -2.27%.

`Cc1ccc(CNNC(N)=O)cc1.Cl`: the Inhibition in experiment [1] is 11.02%; in experiment [2], -0.27%; in experiment [3], -5.64%.

As to `N#Cc1c(N)nc(N2CCC(Cc3ccccc3)CC2)c(C#N)c1-c1ccccc1`, the Inhibition was 7.85% in experiment [1], 1.84% in experiment [2] and -30% in experiment [3].

Turning to `O=C(NNC(Cc1ccccc1)Cc1ccccc1)c1cc2ccccc2[nH]1`, the Inhibition in experiment [1] was 6.36%; in experiment [2], -2.25%; in experiment [3], -1.71%.

`CCOc1nc(N)c(C#N)cc1C#N.Cl`: the Inhibition was -1.63% in experiment [1], 2.86% in experiment [2] and -26.15% in experiment [3].

With `CC(=O)Oc1ccc(C=C2N=C(C)OC2=O)cc1`, the Inhibition in experiment [1] is 7.96%; in experiment [2] it was -1%; in experiment [3], -2.97%.

With `C#CCN(C)Cc1cc2cc(OC)ccc2n1C`, the Inhibition in experiment [1] was 12.36%; in experiment [2] it was 5.35%; in experiment [3] it was -77.43%.

With `Cn1cc(/C=C2\NC(=S)NC2=O)c2ccccc21`, the Inhibition in experiment [1] was 6.37%; in experiment [2] it was -0.01%; in experiment [3] it was -4.32%.

With `CC(=O)Oc1ccc(C=C2N=C(c3ccccc3)OC2=O)cc1`, the Inhibition in experiment [1] was -12.75%; in experiment [2] it was -0.21%; in experiment [3], -12.33%.

`COc1ccccc1C1C(C#N)=C(N)Oc2[nH]nc(C)c21` (stereo not given): the Inhibition in experiment [1] was 0.76%; in experiment [2] it was 2.02%; in experiment [3] it was -7.07%.

Regarding `COc1ccc(C2c3c(ccc4ccccc34)OC(=N)C2(Br)C#N)cc1` (stereo not given), the Inhibition is 10.22% in experiment [1], 17.9% in experiment [2] and -84.01% in experiment [3].

For the compound `CCOC(=O)C1=C(C)Oc2nc3c(c(N)c2C1c1nccn1C)CCCCC3` (stereo not given), the results for the Inhibition in experiment [1], in experiment [2] and in experiment [3] were 6.14%, 3.82% and -4.74%, respectively.

Regarding `CC(C)(C)OC(=O)Nc1ncccc1Br`, the Inhibition in experiment [1] is 19.74%; in experiment [2] it was 1.17%; in experiment [3] it was -55.01%.

For the compound `CC(=O)Nc1nn(C)c2nc3nc4c(c(N)c3cc12)CCCC4`, the Inhibition in experiment [1] (32 ug/mL) was 12.62% and 9.74%.

Regarding `CC#CCN(Cc1ccccc1)c1nc(N)c(C#N)c(-c2ccccc2)c1C#N`, the Inhibition in experiment [1] was -4.62%; in experiment [2] it was 3.12%; in experiment [3], -26%.

In the case of `Cc1[nH]nc2c1C(c1cccc([N+](=O)[O-])c1)C(C#N)=C(N)O2` (stereo not given), the Inhibition is 18.43% in experiment [1], -0.54% in experiment [2] and -0.61% in experiment [3].

Take `COc1ccc2c(ccn2C)c1`: the figures for the Inhibition in experiment [1], in experiment [2] and in experiment [3] were 14.15%, 1.33% and -1.95%, respectively.

As for `Nc1c2c(nc3c1C(c1c(Cl)cccc1Cl)c1ccc4ccccc4c1O3)CCCC2` (stereo not given), the Inhibition is 14.02% in experiment [1], -1.13% in experiment [2] and -7.78% in experiment [3].

For `N#CC1=C(Cl)Oc2ccc3ccccc3c2C1c1ccccc1` (stereo not given), the values for the Inhibition in experiment [1], in experiment [2] and in experiment [3] were 13.06%, 2.47% and -4.84%, respectively.

Turning to `N#Cc1cc(C#N)c(NCCC2CCN(Cc3ccccc3)CC2)nc1N`, the Inhibition in experiment [1] is 15.31%; in experiment [2], 0.11%; in experiment [3] it was -88.16%.

As to `CC1(C)OS(=O)(=O)C2=C1NC(N)=C(C#N)C2c1ccccc1` (stereo not given), the results for the Inhibition in experiment [1], in experiment [2] and in experiment [3] were 11.24%, 0.27% and -2.35%, respectively.

As to `CC1=N/C(=C(\C)c2ccccc2)C(=O)O1`, the Inhibition was -1.65% in experiment [1], 0.7% in experiment [2] and -3.17% in experiment [3].

For `COc1[nH]c(=O)ccc1C#N`, the values for the Inhibition in experiment [1], in experiment [2] and in experiment [3] were 19.79%, 7.91% and -56.43%, respectively.

As for `Cc1ccc(C(O)SNNc2ncnc3c2c(C)nn3-c2ccccc2)cc1` (stereo not given), the Inhibition was -18.74% in experiment [1], 1.06% in experiment [2] and -5.03% in experiment [3].
